We go through nine compounds from PubChem BioAssay (NCI).

Experiment [1] is described as follows: NCI Yeast Anticancer Drug Screen. Data for the rad50 strain (AID 155).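 Note: 0% = growth of vehicle-only cultures of the same strain.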 As to conditions: S. cerevisiae rad50 strain growth inhibition, hits give high values. Put shortly: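 DNA repair mutant yeast, compound exposure, growth read-out; inhibition is taken relative to vehicle.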
Experiment [2] in a line: NCI Yeast Anticancer Drug Screen. Data for the mec2-1 strain (AID 157). As to conditions: S. cerevisiae mec2-1 strain, hits give high values. Put shortly:
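Each compound was tested on mec2-1 yeast, a strain altered in DNA damage repair or cell cycle control. Growth inhibition is reported relative to vehicle.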

A short description of experiment [3]: NCI Yeast Anticancer Drug Screen. Data for the sgs1 mgt1 strain (AID 161).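 Note: 0% = growth of cultures given vehicle only.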 As to conditions: S. cerevisiae sgs1 mgt1 strain, hits give high values. Put shortly:
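Genetically altered yeast, compound exposure, growth inhibition relative to vehicle.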

Experiment [4] can be described thus: NCI Yeast Anticancer Drug Screen. Data for the cln2 rad14 strain (AID 165).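 Note: 0% = growth equal to vehicle treated cultures.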 As to conditions: S. cerevisiae cln2 rad14 strain, hits give high values. Put shortly: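 Test compounds were added to cln2 rad14 yeast cultures; inhibition of growth was then determined by comparison with vehicle treatment.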
Experiment [5] in a line: NCI Yeast Anticancer Drug Screen. Data for the bub3 strain (AID 167). The note with it: S. cerevisiae bub3 mutant strain, hits give high values. Put shortly: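 In this screen, a yeast mutant lacking normal mitotic checkpoint function is challenged with compound. Relative growth versus vehicle gives the inhibition value.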
A short description of experiment [6]: NCI Yeast Anticancer Drug Screen. Data for the mlh1 rad18 strain (AID 175). The note with it: S. cerevisiae mlh1 rad18 strain growth inhibition, hits give high values. Put shortly:
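Inhibition values reflect reduced growth of mutant yeast versus vehicle-treated controls following compound exposure; the mutations affect DNA damage repair.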

The mark [7] stands for this setting: at 5.0 µM (retest, dose inferred, filed as 0.5).
The mark [8] stands for this setting: at 50.0 µM (retest, dose inferred, filed as 5.0).

The panel holds about 79,000 compounds, 15% with a hit somewhere; the sample as a whole holds those more often. Values without a mark were called inactive. Calls of active or inactive are those of the source. Cut-off read from the data, not from the text of the source: active = growth inhibition above about 70%; inactive = the rest.

With `O=c1oc(-c2ccccc2Br)ns1`, the growth inhibition in experiment [1] (setting [7]) was 0%; in experiment [1] (setting [8]), 99% (active); in experiment [1] (at 50.0 µM) it was 98.8% (active); in experiment [2] (setting [7]), 3%; in experiment [2] (setting [8]), 100% (active); in experiment [2] (at 50.0 µM), 99.6% (active). The growth inhibition is 9% in experiment [3] (setting [7]); 99% (active) in experiment [3] (setting [8]); 99.4% (active) in experiment [3] (at 50.0 µM); 4% in experiment [4] (setting [7]); 99% (active) in experiment [4] (setting [8]); 89.8% (active) in experiment [4] (at 50.0 µM). Also, the growth inhibition in experiment [5] (setting [7]) is -8%; in experiment [5] (setting [8]) it was 99% (active); in experiment [5] (at 50.0 µM) it was 97.5% (active); in experiment [6] (setting [7]), 6%; in experiment [6] (setting [8]) it was 99% (active); in experiment [6] (at 50.0 µM), 99.3% (active).

Turning to `C=CCNC(=O)c1ccccc1C(=O)O`, the growth inhibition is 2% in experiment [1] (setting [7]); 28% in experiment [1] (setting [8]); 63.2% in experiment [1] (at 50.0 µM); 1% in experiment [2] (setting [7]); 1% in experiment [2] (setting [8]); 36.6% in experiment [2] (at 50.0 µM). Further, the growth inhibition is 0% in experiment [3] (setting [7]); 1% in experiment [3] (setting [8]); 28.2% in experiment [3] (at 50.0 µM); 2% in experiment [4] (setting [7]); 18% in experiment [4] (setting [8]); 23.6% in experiment [4] (at 50.0 µM). The growth inhibition is 4% in experiment [5] (setting [7]); 7% in experiment [5] (setting [8]); 68.2% in experiment [5] (at 50.0 µM); 3% in experiment [6] (setting [7]); 13% in experiment [6] (setting [8]); 46.7% in experiment [6] (at 50.0 µM).

For `Cn1c(=O)c2c(ncn2-c2ccncc2)n(C)c1=O`, the growth inhibition in experiment [1] (setting [7]) was -5%; in experiment [1] (setting [8]) it was 0%; in experiment [1] (at 50.0 µM) it was 11.4%; in experiment [2] (setting [7]) it was -4%; in experiment [2] (setting [8]), -5%; in experiment [2] (at 50.0 µM), -3.9%. The growth inhibition was -3% in experiment [3] (setting [7]); -7% in experiment [3] (setting [8]); 15.9% in experiment [3] (at 50.0 µM); -3% in experiment [4] (setting [7]); 31% in experiment [4] (setting [8]); 73.8% (active) in experiment [4] (at 50.0 µM). The growth inhibition in experiment [5] (setting [7]) is -9%; in experiment [5] (setting [8]), -8%; in experiment [5] (at 50.0 µM) it was -5.35%; in experiment [6] (setting [7]), -5%; in experiment [6] (setting [8]), -2%; in experiment [6] (at 50.0 µM) it was 4.8%.

For the compound `CC(C)(C)c1ccc(-c2nnc(SCc3ccc(Cl)cc3)n2-c2cccc(C(F)(F)F)c2)cc1`, the growth inhibition in experiment [1] (setting [7]) was -14%; in experiment [1] (setting [8]) it was -34%; in experiment [1] (at 50.0 µM) it was 52.6%; in experiment [2] (setting [7]), -20%; in experiment [2] (setting [8]), -26%; in experiment [2] (at 50.0 µM) it was 5.9%. For the same compound, the growth inhibition in experiment [3] (setting [7]) was -13%; in experiment [3] (setting [8]), -30%; in experiment [3] (at 50.0 µM), -3.2%; in experiment [4] (setting [7]) it was 9%; in experiment [4] (setting [8]) it was -14%; in experiment [4] (at 50.0 µM) it was -20.9%. Further, the growth inhibition was 7% in experiment [5] (setting [7]); -9% in experiment [5] (setting [8]); 14.4% in experiment [5] (at 50.0 µM); -28% in experiment [6] (setting [7]); -29% in experiment [6] (setting [8]); -19.6% in experiment [6] (at 50.0 µM).

Turning to `Nc1cc(F)c(F)cc1Sc1cc(F)c(F)cc1N`, the growth inhibition was 39% in experiment [1] (setting [7]); 95% (active) in experiment [1] (setting [8]); 99.2% (active) in experiment [1] (at 50.0 µM); 31% in experiment [2] (setting [7]); 99% (active) in experiment [2] (setting [8]); 99.2% (active) in experiment [2] (at 50.0 µM). Moreover, the growth inhibition is 52% in experiment [3] (setting [7]); 98% (active) in experiment [3] (setting [8]); 99.2% (active) in experiment [3] (at 50.0 µM); 41% in experiment [4] (setting [7]); 98% (active) in experiment [4] (setting [8]); 89.9% (active) in experiment [4] (at 50.0 µM). The growth inhibition is 29% in experiment [5] (setting [7]); 98% (active) in experiment [5] (setting [8]); 99.5% (active) in experiment [5] (at 50.0 µM); 54% in experiment [6] (setting [7]); 97% (active) in experiment [6] (setting [8]); 99.2% (active) in experiment [6] (at 50.0 µM).

Consider `COc1ccc2nc3cc(Cl)ccc3c(NCCC[N+](C)(C)CCCCCCCCCCCCCCCC[N+](C)(C)CCCNc3c4ccc(Cl)cc4nc4ccc(OC)cc34)c2c1`, for which the growth inhibition is 85% (active) in experiment [1] (setting [7]); 99% (active) in experiment [1] (setting [8]); 49.2% in experiment [1] (at 50.0 µM); 76% (active) in experiment [2] (setting [7]); 99% (active) in experiment [2] (setting [8]); 43.6% in experiment [2] (at 50.0 µM). Moreover, the growth inhibition in experiment [3] (setting [7]) was 77% (active); in experiment [3] (setting [8]), 98% (active); in experiment [3] (at 50.0 µM), 40.4%; in experiment [4] (setting [7]), 76% (active); in experiment [4] (setting [8]), 98% (active); in experiment [4] (at 50.0 µM), 76.6% (active). Also, the growth inhibition is 85% (active) in experiment [5] (setting [7]); 99% (active) in experiment [5] (setting [8]); 47.2% in experiment [5] (at 50.0 µM); 92% (active) in experiment [6] (setting [7]); 99% (active) in experiment [6] (setting [8]); 97.8% (active) in experiment [6] (at 50.0 µM).

As for `CC/C(=C(/CC)c1ccc(O)cc1)c1ccc([O-])cc1.CC/C(=C(/CC)c1ccc(O)cc1)c1ccc([O-])cc1.O=C([CH-]C(=O)c1ccccc1)c1ccccc1.O=C([CH-]C(=O)c1ccccc1)c1ccccc1.[Ti+4]`, the growth inhibition in experiment [1] (setting [7]) is 64%; in experiment [1] (setting [8]) it was 95% (active); in experiment [1] (at 50.0 µM), 88.8% (active); in experiment [2] (setting [7]) it was 60%; in experiment [2] (setting [8]) it was 97% (active); in experiment [2] (at 50.0 µM) it was 92% (active). The growth inhibition in experiment [3] (setting [7]) was 74% (active); in experiment [3] (setting [8]), 98% (active); in experiment [3] (at 50.0 µM) it was 92.8% (active); in experiment [4] (setting [7]) it was 56%; in experiment [4] (setting [8]), 96% (active); in experiment [4] (at 50.0 µM), 91.5% (active). For the same compound, the growth inhibition in experiment [5] (setting [7]) was 78% (active); in experiment [5] (setting [8]), 98% (active); in experiment [5] (at 50.0 µM), 90.2% (active); in experiment [6] (setting [7]), 80% (active); in experiment [6] (setting [8]) it was 93% (active); in experiment [6] (at 50.0 µM), 89% (active).

Turning to `O=[N+]([O-])c1ccc2c(c1)/C(=C/c1ccccc1O)c1ccccc1-2`, the growth inhibition in experiment [1] (setting [7]) was 66%; in experiment [1] (setting [8]), 91% (active); in experiment [1] (at 50.0 µM), 92.7% (active); in experiment [2] (setting [7]), 81% (active); in experiment [2] (setting [8]), 93% (active); in experiment [2] (at 50.0 µM), 90.5% (active). For the same compound, the growth inhibition in experiment [3] (setting [7]) is 69%; in experiment [3] (setting [8]) it was 92% (active); in experiment [3] (at 50.0 µM) it was 88.5% (active); in experiment [4] (setting [7]), 52%; in experiment [4] (setting [8]) it was 87% (active); in experiment [4] (at 50.0 µM), 84.3% (active). Besides, the growth inhibition in experiment [5] (setting [7]) was 42%; in experiment [5] (setting [8]), 91% (active); in experiment [5] (at 50.0 µM), 92% (active); in experiment [6] (setting [7]) it was 89% (active); in experiment [6] (setting [8]), 91% (active); in experiment [6] (at 50.0 µM), 90.2% (active).

`CC(=O)OCC1OC(Sc2ccc3ccccc3c2)C(OC(C)=O)C(OC(C)=O)C1OC(C)=O` (configuration not stated): the growth inhibition was 2% in experiment [1] (setting [7]); -7% in experiment [1] (setting [8]); 23.9% in experiment [1] (at 50.0 µM); 3% in experiment [2] (setting [7]); 2% in experiment [2] (setting [8]); 12.8% in experiment [2] (at 50.0 µM). In addition, the growth inhibition was 2% in experiment [3] (setting [7]); 1% in experiment [3] (setting [8]); 2.7% in experiment [3] (at 50.0 µM); 1% in experiment [4] (setting [7]); -15% in experiment [4] (setting [8]); 52.4% in experiment [4] (at 50.0 µM). Also, the growth inhibition was 4% in experiment [5] (setting [7]); 7% in experiment [5] (setting [8]); 70.2% (active) in experiment [5] (at 50.0 µM); 0% in experiment [6] (setting [7]); -2% in experiment [6] (setting [8]); 22% in experiment [6] (at 50.0 µM).
